Shiga inhibitor: A qHTS for Small Molecule Inhibitors of Shiga Toxin | Vero cells, Shiga toxin protein synthesis inhibition reporter | actives 9.2% (n = 290,000) | inhibition, % at 38.7 µM | AID 2315, 2010; in the data active means inhibition mostly above about 28%, no sharp cut-off; inactive means mostly below about 43%; further: 0% is about no effect
Cycloheximide cs: Cycloheximide Counterscreen for Small Molecule Inhibitors of Shiga Toxin | cell reporter, cycloheximide protein synthesis inhibition counterscreen | max response, % | actives 12% (n = 300,000); in the data active means max response mostly above about 13%, no sharp cut-off; inactive means mostly below about 14%; further: read at 38.3 µM for the half of the compounds with a filed dose; 0% is about no effect
Pf growth 96h: Primary qHTS for delayed death inhibitors of the malarial parasite plastid, 96 hour incubation. P. falciparum luciferase reporter growth, 96 h. Potency, µM (highest dose often 28.7 µM), inactives show at the top dose activity change, negative = inhibition, actives largely listed as inhibitors. actives 6.9% (n = 320,000); further: potency means the concentration at half of the fitted maximal effect; on the % scale 0 is the no-effect control and ±100 the full control effect
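Readout is luminescence from an integrated firefly luciferase in P. falciparum. Red cells, 2% hematocrit and 0.05% parasitemia final, were cultured with compound through two parasite generations (96 hours) at 37 C, 5% CO2.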
SARS PLP yeast: qHTS of Yeast-based Assay for SARS-CoV PLP | AID 485353, 2010 | S. cerevisiae expressing SARS-CoV PLpro, growth rescue | Potency, µM (titrated, usually from 32.9 µM), for inactives: at the top dose activity, positive = growth rescue, most hits filed as activators | actives 0.19% (n = 330,000); calls by dose curve; further: potency means the concentration at half of the fitted maximal effect; 0% is about no effect; nearly all actives have a fitted effect of over 55% in size
Pf growth 48h: Primary qHTS for delayed death inhibitors of the malarial parasite plastid, 48 hour incubation. P. falciparum luciferase growth in erythrocytes, 48 h. AID 504832, 2011. Potency, µM (titrated, usually from 28.7 µM), for the others: top-dose activity change, negative = inhibition, usual class: inhibitors. actives 5.9% (n = 310,000); further: potency means the concentration at half of the fitted maximal effect; on the % scale 0 is the no-effect control and ±100 the full control effect
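Luminescence readout; reporter = integrated firefly luciferase in P. falciparum. RBC culture at 2% hematocrit, 0.1% parasitemia final, 37 C/5% CO2; decreased signal taken as growth inhibition.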
AMA1 RON2 block: qHTS for Inhibitors of AMA1-RON; Towards Development of Antimalarial Drug Lead: Primary Screen; Plasmodium falciparum AMA1 (3D7) - RON2 peptide interaction; AID 720542, 2013; actives 0.2% (n = 360,000); AlphaScreen AMA1-biotinylated RON2 peptide binding; Potency, µM (highest dose often 58.2 µM), inactives show at the highest dose activity change, negative = inhibition, usual class: inhibitors;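 further: potency means the concentration at half of the fitted maximal effect; 0% = vehicle wells and -100% = peptide control; nearly all actives have a fitted effect of over 45% in size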
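AMA1 (3D7) with his tag at 25 nM final met compounds first, then biotinylated RON2 peptide at 25 nM; detection used donor plus acceptor beads, 10 µg/mL apiece, read by AlphaScreen after 30 min at room temperature.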
* marks the source's active call; other numbers are inactive results; ? = inconclusive; . = not tested or not shown; + = active, no number. The list is not random: actives were taken first. Their share in the collection is about 19%. Unless noted, the call rests on the fitted dose curve; in most records, active means well fitted curve in the direction sought with a large enough effect; inconclusive means small, poorly fitted or top-dose-only effect, or another doubt; inactive means no such curve, though single readings can be large; an effect the other way counts as inactive or inconclusive.

SMILES | Shiga inhibitor | Cycloheximide cs | Pf growth 96h | SARS PLP yeast | Pf growth 48h | AMA1 RON2 block
COc1ccc(CN(C(=O)/C=C/C(=O)c2ccc(OC)cc2O)C(C(=O)NC2CCCCC2)c2ccncc2)cc1 (centres undefined) | -10 | -1 | 6% | -42% | 12µM* | 5%
Cc1cccc2c1N(C(=O)CN1C(=O)c3ccccc3C1=O)C(C)(C)c1ssc(=S)c1-2 | -4 | -3 | 31% | -7% | ? | -27%
COC(=O)c1ccc(NC(=O)C2CCCO2)cc1 (centres undefined) | 35* | 38* | ? | 1% | 82% | -25%
CCOC(=O)c1ccc(N(CCC2CO2)S(=O)(=O)c2ccc(C)cc2)cc1 (centres undefined) | . | . | . | . | . | 1%
O=C(COc1ccc(Cl)cc1)NCc1nnc(SCC(=O)NC2CCCC2)o1 | 8 | -2 | 4.1µM* | . | ? | 18%
COc1c(F)c(F)c(C(=O)Nc2c(C)cc(Br)cc2C)c(F)c1F | -5 | -4 | -19% | 2% | ? | 9%
c1ccc2c(c1)nnn2-c1ncnc2sc3c(c12)CCCC3 | 28 | 14* | 3.3µM* | 7% | 0% | 12%
Cc1csc(NC(=O)C2CCCN(S(=O)(=O)c3cnc[nH]3)C2)n1 (centres undefined) | -20 | -4 | 12µM* | 1% | . | -6%
O=C(/C=C/c1ccc2c(c1)OCO2)c1ccc(F)cc1 | 78* | 42* | ? | 3% | 0% | -6%
CC(=O)c1cn(CC(=O)Nc2ccccc2C(F)(F)F)c2ccccc12 | . | -2 | ? | 5% | 0% | -1%
CCc1ccc(-c2cc(C)no2)cc1S(=O)(=O)N1CC(=O)Nc2ccccc21 | -5 | -4 | 54% | 2% | -23% | 5%
COCCNC(=O)c1cc2oc3ccccc3c2n1C | 89* | 62* | . | -13% | 144% | -14%
CCN(CC)CCN(Cc1cc2cc3c(cc2[nH]c1=O)OCCO3)C(=S)NCC1CCCO1 (centres undefined) | 12 | 9 | -1% | -1% | -9% | 13%
O=S(=O)(N/N=C\c1ccc2c(c1)OCO2)c1ccc(Cl)cc1 | -1 | -4 | -4% | -10% | 13% | -5%
COCC1CCCCN1C(=O)c1cccc(OC2CCN(C(=O)C3CC3)CC2)c1 (centres undefined) | 81* | 50* | 26% | 4% | ? | 0%
NNC(=O)CSCc1nc(-c2ccc(Cl)cc2)cs1 | 30 | 10 | ? | -1% | -6% | 55%
Cc1ccc(NC(=O)c2c(Cl)nc3ccccn23)cc1 | 114* | 37* | 355% | -6% | 470% | 14%
COc1ccc(CCNC(=O)c2cnn3c(C(F)F)cc(C)nc23)cc1OC | -19 | -9 | ? | -1% | . | 0%
COc1ccccc1C1N(c2ccc(F)cc2)C(=O)C2CCCN21 (centres undefined) | -13 | -1 | 7% | 1% | ? | -1%
NS(=O)(=O)c1ccc(CCNc2ccnc3cc(Cl)ccc23)cc1 | -13 | 32* | 10% | -1% | 12µM* | 12%
COc1ccc(-c2cc(C(=O)N/N=C(\C)c3cccnc3)c3ccccc3n2)c(OC)c1 | 42* | 18 | ? | 2% | 29% | 45%
CN1CCN(C(=O)C2=NOC3(C2)C(=O)Nc2ccccc23)CC1 (centres undefined) | . | . | . | . | . | 0%
COC(=O)C1CCN(C(=O)COC(=O)c2oc3ccc(OC)cc3c2C)CC1 | -6 | -3 | 33% | 1% | -2% | -4%
O=CN1CCN(C(=O)Cc2ccc(Cl)cc2)CC1 | . | . | . | . | . | 0%
COc1ccccc1Oc1ccnc2cc(Cl)ccc12 | -8 | 1 | ? | -29% | ? | -17%
SMILES | Shiga inhibitor | Cycloheximide cs | Pf growth 96h | SARS PLP yeast | Pf growth 48h | AMA1 RON2 block
O=C(N/N=C/C(Cl)=C\c1ccccc1)c1cnccn1 | 132* | 53* | ? | -7% | . | -21%
CCN(CC(=O)Nc1ccccc1OC)C(=O)c1cc(S(=O)(=O)N2CCCCCC2)ccc1OC | . | . | 5.2µM* | 7% | ? | 25%
Cc1cc(Cl)ccc1NC(=O)CCC(=O)O | -8 | -4 | 13% | 12% | 10% | 10%
Cc1ccc(S(=O)(=O)NCl)cc1 | . | . | -29% | . | -15% | .
CN(Cc1cc(-c2ccccc2)on1)C(=O)c1cc(COc2c(F)cccc2F)on1 | 70* | 42* | ? | -2% | 29% | 2%
CN(C)CCN(C(=O)c1ccco1)c1nc2cc3c(cc2s1)OCCO3 | 41 | 38* | 29% | -3% | 75% | -10%
COc1ccc2cnn(CCOc3ccccc3)c(=O)c2c1OC | 59 | 34* | 14% | 5% | 159% | -6%
Nc1ccc(C(=O)OCC(=O)N2CCc3ccccc3C2)cc1[N+](=O)[O-] | 57* | 38* | -27% | -14% | 48% | -19%
N=c1n(Cc2ccccc2)c2ccccc2n1Cc1ccccc1 | -5 | -4 | ? | 16% | 10µM* | 4%
CCCCn1c(N)c(N(CCOC)C(=O)c2cc(C)oc2C)c(=O)[nH]c1=O | . | . | 5% | -5% | 5% | 2%
Cc1ccc(Nc2ccc([N+](=O)[O-])cn2)cc1Cl | 46* | 27* | -8% | -5% | ? | -8%
CC(C)CCN(C(=S)Nc1cccc(F)c1)C1CCN(C(C)C)CC1 | -14 | -3 | 60% | 0% | ? | 4%
O=C(Nc1cccc(Cl)c1)c1ccc2c(c1)OCCO2 | 60* | 32* | 4% | -7% | 255% | 8%
COc1c(CC=C(C)C)cc(C2CC(=O)c3c(O)cc(O)cc3O2)cc1CC=C(C)C (centres undefined) | 19 | + | 168% | -4% | ? | 7%
C/C(=N\NC(=O)C(c1ccccc1)c1ccccc1)c1ccccn1 | -1 | -3 | 2.3µM* | -1% | 2.3µM* | 72%
O=C(/C=C/c1ccc(Br)o1)Nc1nnc(C2CC2)s1 | 29 | 14 | ? | 0% | 24% | .
C[C@@H]1C=C(C(=O)N2CCN(Cc3ccccc3)CC2)O[C@H](OCc2ccc(CO)cc2)C1 | -15 | -3 | -3% | -2% | 2% | 48%
C=CCn1c(=N)n(CC(=O)c2cccc([N+](=O)[O-])c2)c2ccccc21 | 20 | 20 | ? | -1% | ? | 17%
O=C(NC(=S)Nc1ccc(Cl)cn1)c1cc([N+](=O)[O-])ccc1N1CCOCC1 | -5 | 2 | 61% | -3% | ? | -2%
CCC(Sc1nc(C)cc(=O)[nH]1)C(=O)Nc1nc(-c2ccccc2)cs1 (centres undefined) | 83 | 31* | . | -1% | -9% | -11%
Cc1ccc(NC(=O)CN(C)C(=O)c2cccc(S(=O)(=O)NCc3ccco3)c2)cc1 | . | . | 9.3µM* | 0% | -6% | -3%
COc1ccc2oc(=N)c(C(=O)Nc3ccccc3)cc2c1 | 85* | 39* | . | -2% | 9% | -3%
Cc1ccc(C)c(NC(=O)c2cc(-c3cc(C)c(C)cc3O)n[nH]2)c1 | 61* | 30* | ? | 2% | 6.6µM* | 73%

High-throughput results: PubChem BioAssay, National Center for Advancing Translational Sciences (NCATS)
